# PubChem BioAssay (EPA / NIEHS)
# Active and inactive are the calls of the source. Rule for the calls: active = hit-call score of the fitted dose curve at least 0.9, where 1 is the maximum; inactive = score below 0.9.
# Test: ATG_PXRE_CIS: Attagene CIS-FACTORIAL HepG2 Assay for human Pregnane X Receptor Element (PXRE) (AID 2282957)
# Details: HepG2 Attagene CIS-FACTORIAL PXRE reporter, mRNA; actives raise or lower the signal
# Procedure: ATG_CIS is a cell-based, multiplexed-readout assay that uses HepG2, a human liver cell line, with measurements taken at 24 hours after chemical dosing in a 24-well plate.ATG_PXRE_CIS is one of 52 assay component(s) measured or calculated from the ATG_CIS assay. It is designed to make measurements of mRNA induction, a form of inducible reporter, as detected with fluorescence intensity signals by Reverse transcription polymerase chain reaction (RT-PCR) and Capillary electrophoresis technology.Data from the assay component ATG_PXRE_CIS was analyzed into 1 assay endpoint. This assay endpoint, ATG_PXRE_CIS, was analyzed with bidirectional fitting relative to DMSO as the negative control and baseline of activity. Using a type of inducible reporter, measures of mRNA for gain or loss-of-signal activity can be used to understand the reporter gene at the transcription factor-level as they relate to the gene NR1I2. Furthermore, this assay endpoint can be referred to as a primary readout, because this assay has produced multiple assay endpoints where this one serves a reporter gene function. To generalize the intended target to other relatable targets, this assay endpoint is annotated to the nuclear receptor intended target family, where the subfamily is non-steroidal.
# Human liver HepG2 cells are transiently transfected with multiple reporter transcription units (MRTUs) in 6-well plates using FuGene 6 reagent (Roche; 3 ml FuGene/1 mg DNA). The MRTU constructs are regulated by a cis-regulating element (promoter). […] A major difference between the CIS and TRANS system is that in CIS activities of endogenous TFs are measured, whereas the TRANS assay evaluates changes in activities of exogenous, chimeric NR-Gal4 proteins. […] At the end of 24 hour incubation, total RNA was isolated using TriZol reagent (Invitrogen). The isolated RNA is then reverse-transcribed using oligo(dT) primer and Mo-MLV reverse transcriptase (Invitrogen) with DNAse I (Ambion) treatment for 30 min. The one-tenth of the produced cDNA was amplified by PCR using Taq DNA polymerase (Invitrogen) and two reporter sequence-specific primers. The PCR products were fluorescently labeled by primer extension with 6-arboxyfluorescein (6-FAM) 5'-labeled reporter sequence-specific primer (2 min at 95 C, 20 s at 68 C and 10 min at 72 C) and these products were digested with 5U of HpaI (New England Biolabs) for 2h at 37 C. The fragments were purified using Qiaquick PCR columns (Qiagen), analyzed on an ABI 3130xL genetic analyzer (Applied Biosystems) with peak positions identified by using a set of X-rhodamine (ROX)-labeled MapMarker1000 molecular weight standards (BioVentures). The raw capillary electrophoresis data was processed using Attagraph software (Attagene).
SMILES,AC50,outcome
Cc1cccc([N+](=O)[O-])c1C,27.1 µM (active),–
NC(=O)Cn1c(=O)cc(CCN2CCN(c3nccc4sccc34)CC2)c2ccc(F)cc21,5.72 µM (active),–
NCC1(Cc2noc(=O)[nH]2)CCCCC1,–,inactive
CNCc1cc(F)ccc1Oc1ccc(Cl)c(Cl)c1,7.83 µM (active),–
CCc1c(C(=O)NN2CCCCC2)nn(-c2ccc(Cl)cc2Cl)c1-c1ccc(Br)cc1,0.147 µM (active),–
Cc1c(C(=O)O)c(O)cc2c1C(=O)c1c(O)c([C@@H]3O[C@H](CO)[C@@H](O)[C@H](O)[C@H]3O)c(O)c(O)c1C2=O,53.9 µM (active),–
CCCCC(CC)COC(=O)CC(C(=O)OCC(CC)CCCC)S(=O)(=O)O (stereo not given),1.1 µM (active),–
O=c1[nH]cc(F)c(=O)[nH]1,–,inactive
COc1cc(S(=O)(=O)O)c(C)cc1N=Nc1c(O)ccc2cc(S(=O)(=O)O)ccc12,–,inactive
Cc1cc(NC(=O)C(=O)O)cc(C)c1Oc1ccc(O)c2c1CCC2,–,inactive
CCNc1cccc(C)c1,–,inactive
CC(C)(C)c1cc(O)c(C(C)(C)C)cc1O,–,inactive
CC(=O)OCCOCCOCCOC(C)=O,–,inactive
CN1CCN(Cc2cc(-c3ccc4[nH]c(=O)oc4c3)co2)[C@@H](c2ccc(F)cc2)C1,8.51 µM (active),–
Cc1ccccc1Cl,–,inactive
CCCCCCCC=O,–,inactive
CN[C@H]1CC[C@@H](c2ccc(Cl)c(Cl)c2)c2ccc(S(N)(=O)=O)cc21,–,inactive
CC(=O)C(C)=CC1C(C)=CCCC1(C)C (stereo not given),22.9 µM (active),–
CCCCCCCCCCO,–,inactive
CC1=C(/C=C/C(C)=C/C=C/C(C)=C/CO)C(C)(C)CCC1,0.464 µM (active),–

SMILES,AC50,outcome
NCCO,–,inactive
OC[C@@H](O)[C@@H](O)[C@H](O)[C@H](O)CO,–,inactive
COc1ccc(C)cc1N,–,inactive
Cc1cccc(Nc2cc(Cl)nc(SCC(=O)O)n2)c1C,29.8 µM (active),–
COc1ccc(S(=O)(=O)N2C(=O)[C@@](c3ccccc3OC)(N3C[C@H](O)C[C@H]3C(=O)N(C)C)c3cc(Cl)ccc32)c(OC)c1,0.0584 µM (active),–
COc1cc(/C=C/C(=O)CC(=O)/C=C/c2ccc(O)c(OC)c2)ccc1O,60.4 µM (active),–
COc1cccc2c1C(=O)c1c(O)c3c(c(O)c1C2=O)C[C@@](O)(C(=O)CO)C[C@@H]3O[C@H]1C[C@H](N)[C@H](O)[C@H](C)O1,–,inactive
NS(=O)(=O)c1cc2c(cc1Cl)NCNS2(=O)=O,–,inactive
CCCCCCCCCCCCCO,–,inactive
CCOc1ccc2c(c1)C(C)=CC(C)(C)N2,1.91 µM (active),–
CC1(C)CC(N=C=O)CC(C)(CN=C=O)C1 (stereo not given),55.6 µM (active),–
Nc1nc(N)c2nc(CNc3ccc(C(=O)N[C@@H](CCC(=O)O)C(=O)O)cc3)cnc2n1,–,inactive
Cc1cccc(C)c1O,–,inactive
CNC(=O)[C@H]1O[C@@H](n2cnc3c(NCc4cc(Cl)ccc4OCc4cc(C)no4)ncnc32)[C@H](O)[C@@H]1N,–,inactive
CC(=O)OC/C=C(\C)CCC=C(C)C,48.3 µM (active),–
Clc1cc(Cl)c(Cl)cc1Cl,–,inactive
CCCCCCC(=O)OCC,30.1 µM (active),–
CCCCCCOCCO,–,inactive
Cc1ccc(C)c(C)c1,27.5 µM (active),–
COc1cc(C=O)ccc1O,–,inactive
